Results reported in PubChem BioAssay (NCATS).
Results filed as inconclusive are left out. Where a call stands in place of a potency, no number is given. The source made the active and inactive calls. Calls follow the shape of the dose curve; as a rule, active = well fitted curve in the direction sought with a large enough effect; inconclusive = small, poorly fitted or top-dose-only effect, or another doubt; inactive = no such curve, though single readings can be large; an effect the other way counts as inactive or inconclusive.

Tests used:
[1] = target: Ferritin light chain (Equus caballus) (UniProt P02791); experiment: qHTS Validation Assay for Identification of Novel General Anesthetics (AID 2323); conditions: horse apoferritin, anesthetic-site fluorescent probe displacement; series mostly up to 76.9 µM
Ferritin light chain (Equus caballus), sequence (P02791 2-175 limits assumed): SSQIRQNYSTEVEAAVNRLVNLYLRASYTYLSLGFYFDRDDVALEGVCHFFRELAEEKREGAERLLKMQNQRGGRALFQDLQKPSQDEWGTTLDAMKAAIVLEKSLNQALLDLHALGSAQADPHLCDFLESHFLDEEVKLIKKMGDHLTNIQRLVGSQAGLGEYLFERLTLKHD
How it was run: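 Apoferritin from horse spleen (10 uM) was mixed with 1-aminoanthracene at 50% saturation in PBS, then compounds were added. After 10 min at room temperature, fluorescence was read (ex 380 nm, em 535 nm) and normalized to free-probe and complex controls.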

[2] = target: ATP-dependent DNA helicase Q1 (Homo sapiens) (UniProt P46063); experiment: qHTS Validation Assay for Inhibitors of RecQ-Like Dna Helicase 1 (RECQ1) (AID 2353); conditions: recombinant RECQ1 helicase DNA unwinding assay; series mostly up to 25.6 µM
ATP-dependent DNA helicase Q1 (Homo sapiens), sequence (P46063 whole entry, looked up): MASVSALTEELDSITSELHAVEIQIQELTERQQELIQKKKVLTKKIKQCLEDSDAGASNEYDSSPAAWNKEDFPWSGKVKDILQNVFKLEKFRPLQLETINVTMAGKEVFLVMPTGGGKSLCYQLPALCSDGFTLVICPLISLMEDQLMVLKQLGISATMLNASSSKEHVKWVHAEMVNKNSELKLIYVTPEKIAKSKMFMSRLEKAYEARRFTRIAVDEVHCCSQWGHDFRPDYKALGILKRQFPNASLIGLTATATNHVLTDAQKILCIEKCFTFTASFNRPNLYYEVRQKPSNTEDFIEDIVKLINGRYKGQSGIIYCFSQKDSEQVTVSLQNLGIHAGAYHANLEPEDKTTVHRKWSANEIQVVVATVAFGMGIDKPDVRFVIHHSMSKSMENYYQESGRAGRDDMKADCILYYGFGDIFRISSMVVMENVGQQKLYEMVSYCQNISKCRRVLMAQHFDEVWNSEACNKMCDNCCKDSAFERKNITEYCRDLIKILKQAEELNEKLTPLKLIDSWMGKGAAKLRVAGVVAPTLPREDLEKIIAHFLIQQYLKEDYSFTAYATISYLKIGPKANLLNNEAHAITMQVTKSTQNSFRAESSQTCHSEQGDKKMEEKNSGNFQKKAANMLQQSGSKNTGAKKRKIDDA
How it was run: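 50 nM RECQ1T1 preincubated 15 min with compound in Tris pH 8.0 buffer with MgCl2, DTT, Tween-20 and 2.5 ug/ml poly(dI-dC); started with 200 nM TAMRA/BHQ-2 forked duplex and 2 mM ATP. Unwinding read as fluorescence (525/598 nm), two reads 2 h apart.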

[3] = Cytometric Cell-Based qHTS for Inhibitors of the mTORC1 Signaling Pathway in MEF (Tsc2-/-, p53-/-) Cells (AID 2660); conditions: mTORC1 pathway cytometry; series mostly up to 38.3 µM;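 also: percent of cells above a phospho-rpS6 to PI ratio cutoff in each well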
How it was run: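 Tsc2-/-, p53-/- MEFs (empty vector) exposed to compound 24 h at 37 C, fixed, stained with Alexa-488 anti-phospho-rpS6 Ser235/236 and propidium iodide. Acumen laser scanning; phospho-S6/PI ratio thresholded against 7.5 nM rapamycin, reported as % positive cells.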

[4] = High Content Imaging Cell-Based qHTS for Inhibitors of the mTORC1 Signaling Pathway in MEF (Tsc2-/-, p53-/-) Cells (AID 2666); conditions: series mostly up to 38.3 µM;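 also: percent of cells scored positive for phospho-rpS6 Ser235/236 immunostaining by imaging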
How it was run: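 Phospho-rpS6 (Ser235/236) immunofluorescence, normalized and scored as % positive cells using rapamycin and DMSO controls, was read in empty-vector Tsc2-/-, p53-/- MEFs after 24 h compound exposure at 37 C; propidium iodide counted cells.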

[5] = High Content Imaging Cell-Based qHTS for Inhibitors of the mTORC1 Signaling Pathway in MEF Cells (AID 2667); conditions: series mostly up to 38.3 µM; also: potency is read from the fitted curve at half-maximal effect
How it was run: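 WT MEFs (Tsc2-/-, p53-/- re-expressing Tsc2), in DMEM + 10% FBS, were treated with compound for 24 h at 37 C. Cells were then fixed and stained for phospho-rpS6 Ser235/236 with propidium iodide as cell count. Values are % positive cells, with thresholds set against rapamycin-treated cells.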

[6] = Validation screen for small molecules that induce DNA re-replication in MCF 10A normal breast cells (AID 463097); conditions: MCF 10A cells, DNA re-replication phenotype imaging; series mostly up to 46.1 µM; also: nearly all actives have a fitted effect of over 60% in size; also: potency is read from the fitted curve at half-maximal effect
How it was run: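 DNA re-replication was detected as a rise in nuclei with elevated Hoechst fluorescence after a 48 hr compound exposure of MCF 10A cells at 37 C.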

[7] = Cytometry Cell-Based qHTS for Inhibitors of the mTORC1 Signaling Pathway in MEF cells (AID 2668); conditions: mTORC1 pathway readout; series mostly up to 38.3 µM;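 also: Tsc2-/- p53-/- mouse embryonic fibroblasts stably re-expressing wild-type Tsc2; percent cells positive for phospho-rpS6 Ser235/236 relative to propidium iodide stain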
How it was run: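 Pathway inhibition in WT Tsc2-rescued Tsc2-/-, p53-/- MEFs is measured as the Alexa-488 phospho-rpS6 to propidium iodide intensity ratio after 24 hrs of compound at 37 degree Celsius. PI-stained cell number gives viability.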

[8] = target: RecQ-like DNA helicase BLM (Homo sapiens) (UniProt P54132); experiment: qHTS Validation Assay for Inhibitors of Bloom's syndrome helicase (BLM) (AID 2364); conditions: BLM helicase DNA unwinding, fluorescence, in vitro; series mostly up to 57.1 µM; also: potency is read from the fitted curve at half-maximal effect
RecQ-like DNA helicase BLM (Homo sapiens), sequence (P54132 whole entry, looked up): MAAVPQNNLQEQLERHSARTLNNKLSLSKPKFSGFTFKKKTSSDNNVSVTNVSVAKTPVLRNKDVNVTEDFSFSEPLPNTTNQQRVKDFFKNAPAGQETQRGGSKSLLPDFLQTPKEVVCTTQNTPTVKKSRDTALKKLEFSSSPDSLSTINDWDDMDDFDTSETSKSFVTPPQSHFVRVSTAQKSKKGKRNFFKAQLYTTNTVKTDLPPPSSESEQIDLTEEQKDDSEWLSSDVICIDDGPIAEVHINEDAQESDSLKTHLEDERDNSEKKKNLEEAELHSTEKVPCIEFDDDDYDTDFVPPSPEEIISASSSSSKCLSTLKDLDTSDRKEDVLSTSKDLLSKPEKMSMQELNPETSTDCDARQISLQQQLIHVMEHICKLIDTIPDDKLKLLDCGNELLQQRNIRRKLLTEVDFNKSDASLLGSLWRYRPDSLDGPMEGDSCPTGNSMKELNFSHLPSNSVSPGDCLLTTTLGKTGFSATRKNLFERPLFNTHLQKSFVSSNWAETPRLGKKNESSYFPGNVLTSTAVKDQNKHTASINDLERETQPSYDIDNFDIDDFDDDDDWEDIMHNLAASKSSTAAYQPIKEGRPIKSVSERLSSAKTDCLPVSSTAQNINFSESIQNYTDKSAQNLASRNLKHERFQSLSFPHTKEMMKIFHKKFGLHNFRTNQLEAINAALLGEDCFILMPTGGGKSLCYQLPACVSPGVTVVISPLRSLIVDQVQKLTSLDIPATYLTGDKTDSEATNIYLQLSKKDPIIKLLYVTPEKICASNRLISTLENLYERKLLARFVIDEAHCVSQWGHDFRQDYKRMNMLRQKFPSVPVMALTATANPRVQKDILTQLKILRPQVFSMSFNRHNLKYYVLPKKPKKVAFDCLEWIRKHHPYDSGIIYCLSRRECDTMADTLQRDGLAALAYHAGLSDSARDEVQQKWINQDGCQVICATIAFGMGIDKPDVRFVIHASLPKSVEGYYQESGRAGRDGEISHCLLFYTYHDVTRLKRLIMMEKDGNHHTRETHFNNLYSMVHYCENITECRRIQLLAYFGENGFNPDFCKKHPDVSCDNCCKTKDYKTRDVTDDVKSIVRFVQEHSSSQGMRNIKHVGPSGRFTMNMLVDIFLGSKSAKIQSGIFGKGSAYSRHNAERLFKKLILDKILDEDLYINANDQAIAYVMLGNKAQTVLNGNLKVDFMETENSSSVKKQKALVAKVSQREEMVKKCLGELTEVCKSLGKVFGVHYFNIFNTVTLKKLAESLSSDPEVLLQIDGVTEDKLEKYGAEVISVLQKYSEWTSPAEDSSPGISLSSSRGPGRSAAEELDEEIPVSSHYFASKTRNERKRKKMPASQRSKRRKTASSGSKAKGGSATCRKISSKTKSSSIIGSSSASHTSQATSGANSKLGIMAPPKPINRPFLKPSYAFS
How it was run: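 50 nM BLM preincubated 15 min at room temperature with compound in pH 8.0 Tris buffer containing 2.5 ug/ml poly(dI-dC); started with 200 nM TAMRA/BHQ-2 forked duplex and 2 mM ATP (final). Unwinding read as TAMRA fluorescence increase, two reads 2 h apart.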

| Compound | Potency [1] | Potency [2] | outcome [3] | Potency [4] | Potency [5] | Potency [6] | Potency [7] | Potency [8] |
| --- | --- | --- | --- | --- | --- | --- | --- | --- |
| OCC1O[C@H](O)C(Cl)C(O)C1O (some centres undefined) | inactive | inactive | inactive | inactive | inactive | inactive | – | – |
| CC(=O)SCC[N+](C)(C)C | inactive | inactive | inactive | inactive | inactive | inactive | – | – |
| O=c1[nH]c2cc([N+](=O)[O-])c([N+](=O)[O-])cc2[nH]c1=O | inactive | inactive | inactive | inactive | inactive | inactive | inactive | – |
| O=C(O)c1cc(=O)c2c(Cl)cc(Cl)cc2[nH]1 | inactive | inactive | inactive | inactive | inactive | inactive | inactive | – |
| O=C(O)/C=C/C(O)c1ccc(Cl)cc1 (centres undefined) | inactive | inactive | inactive | inactive | inactive | inactive | inactive | – |
| CCN1/C(=C/C(C)=O)Sc2ccc(OC)cc21 | inactive | inactive | inactive | inactive | inactive | inactive | – | – |
| COC1=C(OC)C(=O)c2ccccc2C1=O | inactive | inactive | – | inactive | – | – | – | – |
| CN(C)C(N)=NCCC[C@H](N)C(=O)O | inactive | inactive | inactive | inactive | inactive | inactive | – | – |
| O=C(O)[C@@H]1C[C@@H](C(=O)O)N1 | inactive | inactive | inactive | inactive | inactive | inactive | inactive | – |
| NC(CCCP(=O)(O)O)C(=O)O (centres undefined) | inactive | inactive | inactive | inactive | inactive | inactive | inactive | – |
| CN1CCC[C@H]1c1cccnc1 | inactive | inactive | inactive | inactive | inactive | inactive | – | – |
| O=c1[nH]c2cc(Cl)c(Cl)cc2[nH]c1=O | inactive | inactive | inactive | inactive | inactive | inactive | – | – |
| NCCCCC(=O)O | inactive | inactive | inactive | inactive | inactive | inactive | inactive | – |
| CC(C)Cc1ccc([C@H](C)C(=O)O)cc1 | inactive | inactive | inactive | inactive | inactive | inactive | inactive | – |
| O=C1NC(O)=NC1(c1ccccc1)c1ccccc1 | inactive | inactive | inactive | inactive | inactive | inactive | inactive | – |
| O=Nc1ccc2oc(=O)ccc2c1 | – | inactive | – | – | – | – | – | – |

| Compound | Potency [1] | Potency [2] | outcome [3] | Potency [4] | Potency [5] | Potency [6] | Potency [7] | Potency [8] |
| --- | --- | --- | --- | --- | --- | --- | --- | --- |
| CN(C)c1ccc(/C=C2\C(=O)Nc3ccccc32)cc1 | – | inactive | inactive | inactive | – | – | – | – |
| Nc1ccn([C@@H]2O[C@H](CO)[C@@H](O)[C@@H]2O)c(=O)n1 | – | inactive | – | – | – | – | – | inactive |
| CCCCCCCCCCCCCCCC(=O)NCC(COP(=O)([O-])OCC[N+](C)(C)C)OCC (centres undefined) | – | inactive | inactive | inactive | inactive | – | inactive | – |
| Fc1ccc(C(OCCCc2cnc[nH]2)c2ccc(F)cc2)cc1 | – | inactive | inactive | inactive | inactive | inactive | – | – |
| CCCCCCCC/C=C\CCCCCCCC(=O)NCCO | – | inactive | inactive | inactive | inactive | – | inactive | – |
| O=C(Nc1cccc(C(=O)Nc2ccc(S(=O)(=O)O)c3cc(S(=O)(=O)O)cc(S(=O)(=O)O)c23)c1)Nc1cccc(C(=O)Nc2ccc(S(=O)(=O)O)c3cc(S(=O)(=O)O)cc(S(=O)(=O)O)c23)c1 | inactive | – | inactive | inactive | inactive | inactive | inactive | inactive |
| O=c1[nH]c2cc(C(F)(F)F)ccc2n1-c1cc(C(F)(F)F)ccc1O | – | inactive | inactive | inactive | inactive | inactive | inactive | – |
| O=C1C(SCCO)=C(SCCO)C(=O)c2ccccc21 | – | inactive | inactive | inactive | 3.69 µM (active) | 3.98 µM (active) | – | 28.2 µM (active) |
| N#C/C(=C\c1ccc(O)c(O)c1)C(=O)NCCCc1ccccc1 | – | inactive | inactive | inactive | – | – | – | – |
| Oc1ccc(C2CNCc3sccc32)cc1O (centres undefined) | – | inactive | inactive | inactive | inactive | inactive | inactive | – |
| CCCCCCCCCCCCCCCC(=O)OC(CC(=O)O)C[N+](C)(C)C (centres undefined) | – | inactive | inactive | inactive | inactive | – | inactive | – |
| NC(N)=NC(=O)c1nc(Cl)c(N2CCCCCC2)nc1N | – | inactive | inactive | inactive | inactive | inactive | inactive | inactive |
| N[C@@H](CC(=O)O)C(=O)O | – | inactive | inactive | inactive | inactive | inactive | inactive | – |
| Oc1cc2c(cc1O)CN(C(=S)NCCc1ccc(Cl)cc1)CCC2 | – | inactive | inactive | inactive | inactive | 3.55 µM (active) | inactive | – |
| CC[C@@H](C)[C@H]1O[C@]2(CC[C@@H]1C)C[C@@H]1C[C@@H](C/C=C(\C)[C@@H](O[C@H]3C[C@H](OC)[C@@H](O[C@H]4C[C@H](OC)[C@@H](O)[C@H](C)O4)[C@H](C)O3)[C@@H](C)/C=C/C=C3\CO[C@@H]4[C@H](O)C(C)=C[C@@H](C(=O)O1)[C@]34O)O2 | – | inactive | – | – | – | – | – | – |
